This is part of a sample that, as a whole, favours compounds with a hit. Of some 83,000 tested, about 20% had one in any assay.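 Negative percent growth values reflect cell death: -40 means 40% of the cells present at the start died, and -100 means all died.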 A number with no mark means an inactive call. Active and inactive are the calls of the source. How the source made its calls: active means growth percent below 10; inactive means the rest.
Assays:
Assay in all cases: NCI-60 one-dose screen, 48 h (100 = growth as untreated, 0 = no growth, -100 = all killed)
Conditions in all cases: 10 µM unless noted
RPMI-8226 leukemia = test system: RPMI-8226 leukemia
OVCAR-8 ovarian = test system: OVCAR-8 ovarian
OVCAR-5 ovarian = test system: OVCAR-5 ovarian
OVCAR-4 ovarian = test system: OVCAR-4 ovarian
SK-OV-3 ovarian = test system: SK-OV-3 ovarian
IGROV1 ovarian = test system: IGROV1 ovarian
OVCAR-3 ovarian = test system: OVCAR-3 ovarian
HS 578T breast = test system: HS 578T breast
NCI/ADR-RES ovarian = test system: NCI/ADR-RES ovarian

| Structure (SMILES) | growth (RPMI-8226 leukemia) | growth (OVCAR-8 ovarian) | growth (OVCAR-5 ovarian) [%] | growth (OVCAR-4 ovarian) | growth (SK-OV-3 ovarian) | growth (IGROV1 ovarian) | growth (OVCAR-3 ovarian) | growth (HS 578T breast) | growth (NCI/ADR-RES ovarian) |
| --- | --- | --- | --- | --- | --- | --- | --- | --- | --- |
| CC12CCC3C(=CCc4cc(O)ccc43)C1CCC2=O (stereo unspecified) | 87.8% | 101% | 102 | 107% | 115% | 107% | 111% | 104% | 102% |
| C[C@H]1C(=O)N2c3ccccc3[C@@]3(O)C[C@@H](n4cnc5ccccc5c4=O)C(=O)N1[C@@H]23 | 125% | 91.7% | 110 | 109% | 104% | – | 115% | 32.9% | 104% |
| O=C(N/N=C/c1cccc([N+](=O)[O-])c1)c1ccc(Br)o1 | 85.9% | 39.4% | 107 | 105% | 97.7% | – | 111% | 158% | 101% |
| Cc1cn(C(C=O)OC(C=O)CO)c(=O)[nH]c1=O (stereo unspecified) | 107% | – | 111 | 96.9% | 103% | 102% | 109% | 103% | 107% |
| COc1cc(/C=C/C(=O)C(C(=O)/C=C/c2ccc(OC(=O)CCNc3nnc(C)s3)c(OC)c2)C(=O)CCNc2nnc(C)s2)ccc1OC(=O)CCNc1nnc(C)s1 | -75.2% (active) | – | 37.1 | 35.9% | 45.4% | -37.6% (active) | – | 18.2% | 31.8% |
| COc1cc(/C=C/C(=O)CC(=O)/C=C/c2ccc(OC(=O)CCNC34CC5CC(CC(C5)C3)C4)c(OC)c2)ccc1OC(=O)CCNC12CC3CC(CC(C3)C1)C2 | -30.4% (active) | – | 51.8 | 65.3% | 63.8% | 6.65% (active) | -7.82% (active) | 19.3% | 78.4% |
| COc1cc(-c2n[nH]nc2-c2ccccn2)cc(OC)c1OC | 85.1% | – | 100 | 88.2% | 98.5% | 78.2% | 102% | 98% | 77.9% |
| O=C(Nc1nc2ccc(OC(F)(F)F)cc2s1)c1ccc(F)cc1 | – | 17.8% | 43 | 25.5% | 4.63% (active) | 31.1% | -37.8% (active) | 38.6% | 6.2% (active) |
| COc1ccc(N2CCN(CC(=O)N3CCN(c4nnc(-c5ccccc5)c(-c5ccccc5)n4)CC3)CC2)cc1 | 1.97% (active) | – | 90.3 | 49.8% | 80.7% | – | 49.5% | 54.7% | – |
| CCCCCCCCCCN1CCC(N2CCCCC2)CC1 | -44.8% (active) | -1.39% (active) | 41.5 | 53.7% | 20.9% | – | – | -5.23% (active) | 49.7% |
| COC(=O)c1c(NC(=O)CSc2nnnn2-c2ccc(OC)cc2)sc(C)c1C | 89.8% | 87% | 103 | 94.5% | 95.9% | – | 99.2% | 31.7% | 83.9% |
| Cc1nn(-c2nc3ccccc3s2)c(C)c1Oc1ccccc1O | 33.1% | – | 121 | 74.9% | 75.3% | – | 75.5% | 39% | 101% |
| N[C@H](CS)C(=O)O | 101% | – | 103 | 102% | 107% | – | 122% | 115% | 112% |
| O=C(/C=C/c1c(-c2ccccc2)[nH]c2ccccc12)S(=O)(=O)c1ccccc1 | 21.4% | – | 100 | 80.1% | 89.5% | 51.8% | 68.9% | 90.1% | – |
| COc1ccc(N2CCN(CC(=O)N3CCN(c4nnc(-c5ccc(Cl)cc5)c(-c5ccc(Cl)cc5)n4)CC3)CC2)cc1 | -14.8% (active) | – | 91.6 | 55.5% | 99.5% | – | – | 52.9% | 61.7% |
| Cc1nn(-c2ccccc2)cc1/C=C1\SC(N2CCCCC2)=NC1=O | – | 81.4% | 103 | – | 119% | 68.1% | 96.4% | 99.7% | 89.7% |
| CN(C)CCCNc1nn2c(=O)c3ccccc3nc2c2ccccc12 | 48.8% | – | 80.9 | 77.4% | 54.6% | -12.2% (active) | 57.7% | 61.6% | 72.7% |

| Structure (SMILES) | growth (RPMI-8226 leukemia) | growth (OVCAR-8 ovarian) | growth (OVCAR-5 ovarian) [%] | growth (OVCAR-4 ovarian) | growth (SK-OV-3 ovarian) | growth (IGROV1 ovarian) | growth (OVCAR-3 ovarian) | growth (HS 578T breast) | growth (NCI/ADR-RES ovarian) |
| --- | --- | --- | --- | --- | --- | --- | --- | --- | --- |
| O=C(N/N=C/c1cccc(O)c1O)c1ccccc1 | 32.1% | – | 30.1 | 4.38% (active) | 41.2% | 6.87% (active) | – | 66.1% | 11% |
| O=C(CN1CCN(c2ccc(Cl)cc2)CC1)N1CCN(c2nnc(-c3ccccc3)c(-c3ccccc3)n2)CC1 | -23.4% (active) | – | 86.4 | 30.6% | 85% | – | 40.9% | 62.6% | 39.2% |
| CCOC(=O)c1cnc2c(C)cc(C)cc2c1NCCCN(C)C | 7.09% (active) | – | 38.6 | 44.4% | 38.6% | 5.17% (active) | 34.5% | 65.7% | 31.7% |
| COc1cc(C2CC(C3C(=O)N(C)C(=O)N(C)C3=O)=NN2c2cc(Cl)cc(Cl)c2)cc(OC)c1OC (stereo unspecified) | 85.7% | – | 108 | 96% | 95.6% | 102% | 97.2% | – | 87.2% |
| COc1ccc2c(=O)c(OC)c(-c3cc(OC)c(OC)c(OC)c3)oc2c1 | 92.6% | – | 101 | 96.6% | 114% | – | 98.6% | 91.9% | 83.9% |
| Cc1ccc(S(=O)(=O)N2CCN(C(=O)CSc3nc4ccc(C)cc4[nH]3)CC2)cc1 | 108% | – | 117 | 107% | 114% | – | – | 126% | – |
| COc1ccc(CNC(=O)c2c(C)n([O-])c3ccc(OC)cc3[n+]2=O)cc1 | 94% | – | 103 | 105% | 126% | – | 187% | 108% | 21.3% |
| O=C(Nc1ccc(Cl)cc1)Nc1nc2ccc(OC(F)(F)F)cc2o1 | – | 85.4% | 95.9 | 83.7% | 103% | 130% | 74.3% | 143% | 95% |
| Cc1c2oc3c(C)ccc(C(=O)OC(C)C4NC(=O)C(C(C)C)N(C)C(=O)CN(C)C(=O)C5CCCN5C(=O)C(C(C)C)NC4=O)c3nc-2c(C(=O)OC(C)C2NC(=O)C(C(C)C)N(C)C(=O)CN(C)C(=O)C3CCCN3C(=O)C(C(C)C)NC2=O)c(N)c1=O (stereo unspecified) | – | – | 14.6 | – | 22.5% | 7.56% (active) | 5.3% (active) | -2.72% (active) | 16.9% |
| N#CC1c2ccccc2C=CN1C(=O)N(c1ccccc1)c1ccccc1 (stereo unspecified) | – | 76% | 107 | 77% | 110% | 13.5% | -34.3% (active) | 52.9% | 96.2% |
| O=C(COc1ccc(/C=C2\Oc3ccc4ccccc4c3C2=O)cc1)c1ccc(Cl)cc1 | 62.1% | 100% | 113 | 94.6% | 104% | – | 127% | 91.7% | 107% |
| CCCCCCCCCCCCC1CCCC(C)C1 (stereo unspecified) | 99% | 102% | 105 | – | 99.7% | 91.6% | 108% | 93.3% | 95.3% |
| Clc1ccc2nc(CI)c(CI)nc2c1 | -36.6% (active) | 93% | 91 | 100% | 98.8% | – | 65.4% | 158% | 100% |
| CCN(CC)c1ccc(C(=C2C=CC(=[N+](CC)Cc3cccc(S(=O)(=O)O)c3)C=C2)c2ccc(N(CC)Cc3cccc(S(=O)(=O)O)c3)cc2)cc1 | -43.1% (active) | – | 68.2 | 67.1% | 85.3% | 16.1% | 14.2% | 71.9% | 92.6% |
| O=C(CN1CCN(c2ccc(Cl)cc2)CC1)N1CCN(c2nnc(-c3ccc(Cl)cc3)c(-c3ccc(Cl)cc3)n2)CC1 | 8.48% (active) | – | 103 | 74.2% | 111% | 37.7% | 78.4% | 71.7% | 72.9% |
| CCCn1c(N)c(C(=O)CNc2ccc(I)cc2)c(=O)[nH]c1=O | 29.1% | – | 137 | 74.4% | 56% | – | 64.9% | 44.3% | 77.1% |
| COc1ccc(CC(=O)Nc2nn3c(-c4cc(C(F)(F)F)cc(C(F)(F)F)c4)nnc3s2)cc1 | 39.7% | 65% | 96 | 66.3% | – | 59.9% | 53.5% | 75.6% | – |

— PubChem BioAssay (NCI)
